C diff HTS – blocks growth of Clostridium difficile | Clostridium difficile clinical isolate growth, OD600, 24 h; hits give low values | growth activity, negative = inhibition, % at 16 µg/mL (by protocol) | 86,000 compounds, 0.25% hits;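 active = mean growth activity at or below -80% and every replicate also at or below -80%; inconclusive = mean at or below -80% but some replicate above -80%; inactive = mean growth activity above -80%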;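 also: 0% = DMSO wells and -100% = levofloxacin 16 µg/mL wells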
T cruzi growth-1 – T. cruzi proliferation inhibition; 77,000 compounds, 5.9% hits; T. cruzi beta-gal in NIH3T3, GalScreen luminescence, 90 h; inhibition, % at 8.34 µM; AID 624255;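 active = mean inhibition above about 93%, with at least 55% of replicates each passing it, limit read from the data, passing the limit was not always enough; inconclusive = only one of those two conditions holds; inactive = neither condition holds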
T cruzi growth-2 – Trypanosoma cruzi proliferation inhibition; shares compounds with T cruzi growth-1; T. cruzi beta-gal in NIH3T3, GalScreen luminescence, 90 h; inhibition, % at 8.35 µM; 5,600 compounds, 72% hits;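 active = mean replicate inhibition above about 95% and at least 55% of replicates individually reaching it, limit read from the data; inconclusive = only one of the two criteria is met; inactive = neither criterion is met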
T cruzi growth-3 – blocks T. cruzi growth in NIH3T3 host cells | shares compounds with T cruzi growth-1 | T. cruzi beta-gal in NIH3T3, GalScreen luminescence, 90 h | inhibition, % at 2.09 µM | 5,600 compounds, 21% hits | AID 651740;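 active = mean inhibition above about 95%, with at least 55% of replicates also reaching it, limit read from the data; inconclusive = meets just one of the two conditions; inactive = meets neither condition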;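 also: plate controls were neutral control median for no effect and positive control median for full effect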
NIH3T3 tox – cytotoxicity in mouse NIH/3T3 fibroblasts; shares compounds with T cruzi growth-1; NIH/3T3 viability, CellTiter-Glo ATP luminescence, 90 h; cytotoxicity (signal decrease), % at 8.35 µM; 5,600 compounds, 14% hits; AID 651742;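 active = mean signal decrease across replicates above about 35% based on untreated-well scatter, with enough replicates individually passing, limit read from the data; inconclusive = no rule stated though some were filed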;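 also: 0% = median of neutral control wells and 100% = median of positive control wells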
NIH3T3 tox 2 – cytotoxicity in mouse NIH/3T3 fibroblasts | AID 651744 | NIH/3T3 viability, CellTiter-Glo ATP luminescence, 90 h | shares compounds with T cruzi growth-1 | inhibition, % at 24.9 µM | 5,600 compounds, 56% hits;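 active = mean loss of cell viability signal at or above a set limit, and enough replicates individually reaching it; inconclusive = meets only the mean limit or only the replicate share; inactive = meets neither condition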;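 also: 0% = median of neutral control wells and 100% = median of positive control wells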
* = called active by the depositor; ! = not active in a repeat. This is one part of a sample in which hits are shown more often than they occur.

`O=C(C[C@H]1C=C[C@@H](NS(=O)(=O)c2ccc(F)cc2)[C@@H](CO)O1)NCCc1ccncc1` gave C diff HTS -3 and T cruzi growth-1 -20.
Screening C[C@@H]1CN([C@@H](C)CO)C(=O)c2cc(NS(=O)(=O)c3ccc(Cl)cc3)ccc2O[C@@H](C)CCCCO[C@@H]1CN(C)S(=O)(=O)c1ccc(Cl)cc1 returned C diff HTS 8, T cruzi growth-1 98*, T cruzi growth-2 101*, T cruzi growth-3 114*, NIH3T3 tox -28 and NIH3T3 tox 2 14.
O=C(Nc1ccc(F)cc1)Nc1ccc2c(c1)[C@H]1C[C@@H](CC(=O)N3CCCCC3)O[C@@H](CO)[C@H]1O2 was read as C diff HTS 2, T cruzi growth-1 111*, T cruzi growth-2 18, T cruzi growth-3 -5, NIH3T3 tox -7 and NIH3T3 tox 2 -1.
CC=Cc1ccc2n(c1=O)C[C@H]1[C@H](CO)[C@@H](C(=O)NCc3ccccc3F)N(S(C)(=O)=O)[C@@H]21 (mixture of isomers) was read as C diff HTS -2 and T cruzi growth-1 47.
For N#Cc1ccc(-c2ccc3c(c2)[C@H]2[C@H](CCN2C(=O)C2CC2)[C@H](CO)N3)cc1 the results were C diff HTS -9 and T cruzi growth-1 93.
`C/C=C/c1ccc2c(c1)O[C@H](CN(C)C(=O)c1ccccn1)[C@@H](C)CN([C@@H](C)CO)S2(=O)=O` gave C diff HTS 5 and T cruzi growth-1 23.
For C[C@H]1CN([C@@H](C)CO)C(=O)Cc2cc(NC(=O)CCN3CCOCC3)ccc2O[C@H]1CN(C)C(=O)Nc1ccc2c(c1)OCO2 the results were C diff HTS 8 and T cruzi growth-1 5.
Screening C[C@@H]1CN([C@H](C)CO)S(=O)(=O)c2ccc(C3=CCCCC3)cc2O[C@@H]1CN(C)C(=O)Cc1ccncc1 returned C diff HTS -1 and T cruzi growth-1 94.
Screening Cc1cccc(-c2ccc([C@H]3[C@H](CO)N4C(=O)CN(S(=O)(=O)c5cccc(F)c5)C[C@@H]34)cc2)c1 returned C diff HTS 66.
For C[C@@H]1CCCCO[C@@H](CN(C)C(=O)NC2CCCCC2)[C@@H](C)CN([C@H](C)CO)C(=O)c2cc(NC(=O)Nc3ccc(C(F)(F)F)cc3)ccc2O1 the results were C diff HTS 4 and T cruzi growth-1 84.
`C[C@@H](O)C#Cc1ccc2c(c1)O[C@@H](CN(C)C(=O)Nc1ccccc1)[C@@H](C)CN([C@@H](C)CO)S2(=O)=O` gave C diff HTS 1 and T cruzi growth-1 71.
Screening CN1CCCCN2[C@H](CO)[C@@H](c3ccc(/C=C/c4ccccc4)cc3)[C@H]2C1 returned C diff HTS 6 and T cruzi growth-1 59.
C[C@H]1CN([C@@H](C)CO)S(=O)(=O)c2ccc(C3=CCCCC3)cc2O[C@@H]1CN(C)C(=O)c1ccc(F)cc1 was read as C diff HTS -1, T cruzi growth-1 115*, T cruzi growth-2 110*, T cruzi growth-3 102*, NIH3T3 tox 47* and NIH3T3 tox 2 96*.
`C[C@H]1CN([C@@H](C)CO)C(=O)c2cc(NS(=O)(=O)c3ccc(Cl)cc3)ccc2O[C@H]1CN(C)Cc1ccc(-c2ccccc2)cc1` gave C diff HTS 10 and T cruzi growth-1 31.
Screening O=C(C[C@H]1C=C[C@H](NC(=O)c2ccccc2)[C@H](CO)O1)Nc1ccc(-c2ccccc2)cc1 returned C diff HTS -4 and T cruzi growth-1 -59.
Screening Cn1cnc(CCNC(=O)C[C@@H]2CC[C@H]3[C@@H](COC[C@@H](O)CN3C(=O)Nc3ccc(C(F)(F)F)cc3)O2)c1 returned C diff HTS 31, T cruzi growth-1 107*, T cruzi growth-2 -33, T cruzi growth-3 5, NIH3T3 tox 6 and NIH3T3 tox 2 15.
Screening Cc1ccc(S(=O)(=O)N2CC[C@@H]3[C@H](CO)Nc4ccc(C#Cc5cccc(F)c5)cc4[C@@H]32)cc1 returned C diff HTS -1 and T cruzi growth-1 71.
`CN1c2ccc(-c3cccc(C#N)c3)cc2[C@@H]2[C@@H](CCN2S(=O)(=O)c2ccccc2)[C@@H]1CO` gave C diff HTS 9, T cruzi growth-1 116*, T cruzi growth-2 99*, T cruzi growth-3 85, NIH3T3 tox 51* and NIH3T3 tox 2 14.
`O=C(C[C@@H]1C[C@@H]2c3cc(NS(=O)(=O)c4ccc(F)cc4)ccc3O[C@@H]2[C@H](CO)O1)NC1CCCC1` gave T cruzi growth-1 -34.
Cc1ccccc1S(=O)(=O)N1CCCCN2[C@H](CO)[C@@H](c3ccc(-c4cccnc4)cc3)[C@@H]2C1 was read as C diff HTS -16 and T cruzi growth-1 74.
Screening O=C(Nc1ccccc1)N1C[C@@H]2[C@H](c3ccccc31)[C@@H](CO)N2Cc1ccccc1Cl returned C diff HTS 3 and T cruzi growth-1 28.
`C[C@H]1CN([C@@H](C)CO)C(=O)c2cc(C#CCN(C)C)cnc2O[C@@H]1CN(C)C(=O)Cc1ccncc1` gave C diff HTS 0 and T cruzi growth-1 31.
Screening COc1ccc(S(=O)(=O)N2CCCCN3[C@H](CO)[C@@H](c4ccc(C#CC5CC5)cc4)[C@H]3C2)cc1 returned C diff HTS 35, T cruzi growth-1 inconclusive, T cruzi growth-2 107*, T cruzi growth-3 106*, NIH3T3 tox 25 and NIH3T3 tox 2 106*.
`C[C@@H]1CCCCO[C@H](CN(C)C(=O)NC2CCCCC2)[C@H](C)CN([C@H](C)CO)C(=O)c2cc(NC(=O)Nc3cccc4ccccc34)ccc2O1` gave C diff HTS -6 and T cruzi growth-1 85.
Screening CCC(=O)N(C)C[C@H]1Oc2cc(C#CC3CCCCC3)ccc2S(=O)(=O)N([C@@H](C)CO)C[C@H]1C returned C diff HTS 3 and T cruzi growth-1 111.
Screening C[C@H](CO)N1C[C@H](C)[C@@H](CN(C)S(=O)(=O)c2ccc(F)cc2)Oc2ncc(C#CC3CCCCC3)cc2C1=O returned C diff HTS 5 and T cruzi growth-1 86.
`CC(C)CC#Cc1ccc2c(c1)O[C@@H](CN(C)Cc1ccccc1F)[C@H](C)CN([C@H](C)CO)S2(=O)=O` gave T cruzi growth-1 inconclusive, T cruzi growth-2 92, T cruzi growth-3 105*, NIH3T3 tox 101* and NIH3T3 tox 2 104*.
For COCCNC(=O)C[C@@H]1CC[C@@H]2[C@@H](COc3ccc(NC(=O)Nc4ccccc4)cc3C(=O)N2C)O1 the results were C diff HTS -5 and T cruzi growth-1 14.
Screening C[C@@H]1CN([C@H](C)CO)S(=O)(=O)c2ccc(C#CCN(C)C)cc2O[C@@H]1CN(C)S(=O)(=O)c1cccc(F)c1 returned C diff HTS 2.
Screening Cc1ccc(-c2cnc3c(c2)C(=O)N([C@@H](C)CO)C[C@H](C)[C@@H](CN(C)Cc2ccccc2F)O3)cc1 returned C diff HTS 9, T cruzi growth-1 115*, T cruzi growth-2 15, T cruzi growth-3 -30, NIH3T3 tox -4 and NIH3T3 tox 2 4.
